Measurements reported in PubChem BioAssay.

Assay: E. coli DRC41 culture turbidity changes, primary screen, E. coli filamentation inducer project, strain DRC41, OD650, 48 h (AID 1152);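 note: E. coli MC1000 strain DRC41 lacking acrAB efflux pump and sulA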
Conditions: E. coli DRC41 (acrAB sulA), higher = more signal, called active from +8 up or from −8 down

z-score, inactive:
CC(C)C(=C=CC[C@H](O)c1ccc(OCCO)cc1)C[C@H](O)c1cc(Cl)cc(Cl)c1O 0.049, C=C(COC)/C(=C/C[C@@H](OC(=O)c1ccncc1)c1ccc(OCCO)cc1)c1cnc2ccccc2c1 0.634, CC(C)CN1C(=O)[C@@]2(c3ccc([N+](=O)[O-])cc3)CC(=O)N(CC34CC5CC(CC(C5)C3)C4)[C@@H]2c2ccc(CO)cc21 0.193, C=C(CCCC)/C(=C/C[C@@H](OC(C)=O)c1ccc(CO)o1)c1cc(C(=O)OC)ccc1OC -0.132, C=C(C(=O)CC[C@H](OC(=O)c1cccnc1)c1ccc(CO)o1)C(C)C -0.92, CCOc1cc(C(O)C2C=CC3C(=O)N(C4CCCCC4)C(=O)C3N2Nc2ccc(OC)cc2)ccc1O (stereo unspecified) -0.0582, CN(C)CCCNC(=O)[C@@H]1c2ccccc2C(=O)N(CC23CC4CC(CC(C4)C2)C3)[C@H]1c1ccc(CO)cc1 0.0377, NC(=O)N1C(=O)C2C(C1=O)C1C=C(CCCO)C2C(c2cccs2)N1Cc1cc2c(cc1Br)OCO2 (stereo unspecified) 0.0978, [N-]=[N+]=NCc1ccccc1[C@H]1OC(c2ccc(OCCCO)cc2)=N[C@@]1(CCS(=O)(=O)c1ccccc1)C(N)=O -0.56, CC(C)(C)OC(=O)CC[C@]1(C(=O)O)N=C(c2ccc(OCCCO)cc2)O[C@H]1c1ccccc1 1.11, COc1ccc([Si](C)(C)[C@@H]2[C@@H](CCO)O[C@]3(C(=O)N(Cc4cccc(N5C(=O)c6cccc7cccc5c67)c4)c4ccccc43)[C@H]2C)cc1 -0.21
